Sampled rows, rich in hits. Any-hit rate of the full collection: about 2.2%.
APP 5UTR inh: APP translation inhibition; SH-SY5Y APP 5'UTR-luciferase reporter, luminescence; inhibition, % at 2 µM; AID 1285; 190,000 tested, 0.82% active;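 active = inhibition above a set limit, derived from the sample mean plus 3 SD, cut at about 45% in these data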
IEC-6 tox: kills IEC-6 intestinal cells in KLF5 counter-screen; IEC-6 cytotoxicity, luminescence viability; inhibition, % at 5 µM; 290,000 tested, 0.78% active; AID 1825;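 also: 0% = plate median of test compound wells and 100% = cytotoxic reference compound wells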
aSyn 5UTR inh: 5' untranslated region of α-synuclein, MLPCN primary screen; 300,000 tested, 0.82% active; inhibition, % (tested at 7.5 µM); alpha-synuclein 5'UTR reporter, inhibitor activity; AID 1813; in the data active = inhibition above about 60%;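 also: H4 neuroglioblastoma cells stably carrying SNCA 5'UTR luciferase fusion; 0% = DMSO wells and 100% = positive control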
KLF5 inhibitor: inhibitors of KLF5 expression; DLD-1 KLF5 promoter-luciferase reporter, luminescence; inhibition, % at 5 µM; 290,000 tested, 0.23% active;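 active = inhibition above a per-plate limit of that plate's mean compound inhibition plus 3 SD, cut at about 60% in these data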;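 also: 0% = DMSO wells and 100% = LY294002 at 200 µM; higher means less KLF5 promoter-driven luciferase light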
BaF3 parental: counter-screen for JAK2V617F inhibitors: parental Ba/F3 viability inhibitors; inhibition, % at 5.6 µM; CellTiter-Glo ATP luminescence; 220,000 tested, 1.1% active; AID 1486;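 active = inhibition above a per-campaign cutoff, the mean inhibition of all tested compounds plus 3 SD, cut at about 27% in these data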;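 also: 0% = DMSO wells and 100% = JAK Inhibitor I control wells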
Ba/F3 V617F tox: lowers viability of Ba/F3 cells expressing EpoR and JAK2V617F | ATP luminescence | inhibition, % at 5.6 µM | 220,000 tested, 1.1% active | AID 1446;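 active = inhibition above the campaign mean plus 3 SD over all tested compounds, cut at about 24% in these data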;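 also: cytokine-independent growth of Ba/F3 cells driven by EpoR plus mutant JAK2; 0% = DMSO-treated cells and 100% = JAK inhibitor I control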
IEC-6 tox confirm: IEC-6 cytotoxicity, confirmation assay | shares compounds with IEC-6 tox | IEC-6 rat intestinal epithelial viability, luminescence | inhibition, % at 5 µM | 1,900 tested, 63% active | AID 1907;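 also: 0% = vehicle and 100% = reference cytotoxic drug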
* marks the source's active call; other numbers are inactive results; u = inconclusive; x = no result shown. Rule as the data show it, unless noted: active = inhibition above about 22%; inactive = the rest.

SMILES	APP 5UTR inh	IEC-6 tox	aSyn 5UTR inh	KLF5 inhibitor	BaF3 parental	Ba/F3 V617F tox	IEC-6 tox confirm
COc1ccc(C/C(C)=N\NC(=O)c2cn(C)c3ccccc23)cc1OC	x	31*	14	41	10	18	-9
O=C(NNC(=O)c1cnccn1)c1ccc(Cl)c(Cl)c1	x	37*	u	19	x	x	22
N#Cc1ccc(/C=N/N=C(N)N)cc1	-15	4	-5	-17	6	3	x
O=C(NNc1ccccc1)C(=O)NNS(=O)(=O)c1ccc(CCCl)cc1	x	44*	8	23	1	-1	11
CCN(CC)c1ccc(/C=N/NC(=O)c2ccco2)c(O)c1	x	22	11	-82	1	0	x
COc1ccc(OC)c(NC(=O)c2nnn(CCc3ccccc3)c2N)c1	-31	-2	4	-30	-1	-4	x
CCc1ccc(NC(=O)c2nc(S(=O)(=O)Cc3ccccc3)ncc2Cl)cc1	x	88*	91*	15	x	x	7
Cc1nc([N+](=O)[O-])c(Sc2nc3ccccc3[nH]2)n1Cc1ccccc1	13	9	-3	-4	3	4	x
COc1ccc(OC)c(S(=O)(=O)ON2C(=O)c3ccccc3C2=O)c1	x	-3	-90	-31	x	x	x
CCn1c(=O)cc(SCC(=O)NCCCN2CCN(c3ccccc3F)CC2)c2ccccc21	11	22*	-41	-14	18	11	27*
Cc1ccccc1OCC(=O)NNC(=O)c1cc(S(=O)(=O)N2CCOCC2)ccc1N1CCCC1	x	x	2	x	x	x	x
CC(C)(C)C(=O)CNCC(=O)C(C)(C)C	-35	-1	-20	-25	5	1	x
CCC1=Nc2cc(C(=O)NCc3cccnc3)ccc2Sc2ccc(C)cc21	x	67*	20	29	44*	72*	56*
O=C(Nc1ccccc1C(=O)N1CCCCC1)c1ccccc1C(F)(F)F	x	2	-1	-25	x	x	x
CC1OC(OC2C(CO)OC(OC3C(CO)OC(O)C(O)C3O)C(O)C2O)C(O)C(O)C1N[C@@H]1C=C(CO)[C@@H](O)C(O)[C@H]1O (stereo partly drawn)	x	-8	4	-17	x	x	x
Cc1cc(Cl)cc(C)c1OCCn1ccnc1	x	44*	3	38	x	x	14
CC(=O)Nc1nc(NC(=O)/C=C/c2ccccc2)n(-c2ccccc2)n1	11	24*	79*	27	10	5	17
COc1cc(/C=C2\CCC/C(=C\c3ccc(O)c(OC)c3)C2=O)ccc1O	x	8	-394	-25	x	x	x
Cc1cccc(/C=N/Nc2cc(N3CCOCC3)nc(N3CCOCC3)n2)c1	15	24*	-19	-16	19	12	94*
O=C(O)CSc1cc(NS(=O)(=O)c2ccc(Cl)cc2)c2ccccc2c1O	x	57*	21	-42	x	x	-3
C#CCNC(=O)C1=C[C@@H](c2ccc(C#C)cc2)C[C@@H](OCc2ccc(CO)cc2)O1	x	x	-25	x	x	x	x
COc1cccc(N2CC(O)=C(c3nc4ccccc4c(=O)[nH]3)C2=N)c1	93*	51*	-4	48	81*	78*	64*
O=C(Nc1ccc(-c2nc3ccc(NC(=O)c4cccs4)cc3[nH]2)cc1)c1cccs1	15	53*	122*	-82	102*	98*	43*
CN1/C(=C/C(=O)CSc2ccccc2C(=O)O)C(C)(C)c2ccccc21	x	5	3	-3	6	1	x
O=C(O)c1ccc(N/N=C/c2cccc(C(F)(F)F)c2)cc1	x	32*	-99	-138	x	x	37*
SMILES	APP 5UTR inh	IEC-6 tox	aSyn 5UTR inh	KLF5 inhibitor	BaF3 parental	Ba/F3 V617F tox	IEC-6 tox confirm
O=C(NNC(=O)c1ccccc1C(=O)O)c1cc2ccccc2o1	x	1	-20	1	x	x	x
CN(C)C(CNC(=O)CN1C(=O)NC2(CCc3ccccc32)C1=O)c1ccco1 (stereo not drawn)	-18	-6	-10	-7	2	-2	x
CCN(CC)CCN(C(=O)c1ccc2c(c1)OCCO2)c1nc2cc3c(cc2s1)OCO3	x	0	-50	-30	x	x	x
Cn1c(O)c(N=NC(=O)c2cc(-c3cccs3)nc3ccccc23)c2ccccc21	2	-4	13	11	5	-1	x
COc1cccc(C2CC(=O)Nc3cc4c(cc32)OCCO4)c1OC(C)C (stereo not drawn)	-8	6	x	6	1	-1	x
Cc1cc(NC(c2ccc(Cl)cc2)c2ccc3cccnc3c2O)no1 (stereo not drawn)	79*	39*	85*	51	55*	6	72*
CCC(=O)NC(c1ccc(Cl)cc1Cl)c1ccc2cccnc2c1O (stereo not drawn)	x	26*	75*	86*	x	x	70*
Cc1n[nH]c(=O)c2c(NC(=O)COC(=O)/C=C/c3cccc(C(F)(F)F)c3)oc(C)c12	x	x	10	x	x	x	x
O=[N+]([O-])c1ccc(-n2nnnc2-c2ccccc2)c([N+](=O)[O-])c1	-4	32*	-2	-37	30*	69*	5
Cc1ccccc1OCC(=O)NNC(=O)Nc1ccc(Cl)cc1	10	67*	-48	-1	7	1	29*
CC1(C)CC(=O)c2sc(NC(=O)C(C)(C)C)nc2C1	-29	0	-184	-49	0	-4	x
O=C(COc1ccccc1)Nc1ccc(-c2nnc(-c3ccco3)o2)cc1	-31	-7	-84	-27	4	2	x
O=C(O)C1=C[C@H](c2coc3ccccc3c2=O)C[C@H](OCc2ccc(CO)cc2)O1	1	-2	-24	-13	-2	-3	x
CSCC[C@H](NC(=O)N1CCn2c1nc1ccccc12)C(=O)NCc1ccc(C)cc1	x	0	2	4	x	x	x
COc1ccc(S(=O)(=O)N(CC(=O)NCc2cccnc2)C2CCCCC2)cc1OC	x	3	-6	7	-3	0	x
CN1CCc2c(sc(NC(=O)Cc3ccccc3)c2C(N)=O)C1	x	4	3	-16	x	x	x
CN(CC(=O)Nc1ccc2c(c1)OCCO2)S(=O)(=O)c1ccc(F)cc1	x	-9	-51	-21	x	x	x
CC(C)n1cc(NC(=O)c2cc(-c3ccccc3)on2)cn1	77*	64*	-218	-3	28*	41*	46*
COc1ccc(NC(=O)C(=O)c2cn(CC(=O)N3CCCC3)c3ccccc23)cc1	x	93*	105*	59	x	x	66*
O=C(CCNS(=O)(=O)c1ccc2[nH]c(=O)oc2c1)Nc1cccc(Br)c1	x	-4	-2	2	x	x	x
COc1cc(NC(=O)c2ccc([N+](=O)[O-])o2)ccc1NC(=O)c1ccco1	x	100*	11	-15	x	x	20
Cc1cc(C)nc(Nc2ncc(O)n2-c2ccc(Br)cc2)n1	-5	7	21	-22	11	6	x
COC(=O)c1cccc(Nc2c3c(nc4ccccc24)CCC3)c1	x	28*	-34	-7	x	x	8
O=[N+]([O-])c1ccc(Cl)c(C2Nc3cccc4cccc(c34)N2)c1	5	70*	26	17	103*	100*	35*
COc1ccc2[nH]c3c4c(ccc3c2c1)C(=O)C=CC4=O	x	57*	x	-22	8	46*	10
COC(=O)c1sc2cc([N+](=O)[O-])cc(SCC(C)C)c2c1N	-3	-2	12	-8	2	0	x
COC(=O)c1[nH]c2c(c1C)C(=O)CC(c1cccs1)C2 (stereo not drawn)	95*	84*	85*	45	82*	79*	50*
COc1ccccc1NC(=S)NC(NC(=O)C(C)C)C(Cl)(Cl)Cl (stereo not drawn)	19	-2	9	-63	1	-2	x
COCCn1c(-c2ccc(-c3ccc([N+](=O)[O-])cc3Br)o2)nc2c1c(=O)[nH]c(=O)n2CC(C)C	1	0	-30	7	5	-2	x
